# In PubChem BioAssay (NCI):
# About 79,000 compounds went through this panel and 15% of them were active in at least one assay; those are over-represented in the sample as a whole. Values without a mark were called inactive. The source made the active and inactive calls. Cut-off read from the data, not from the text of the source: active = growth inhibition above about 70%; inactive = the rest. Where a SMILES comes first, the peptide text is derived from it. The star is where a group is joined. Cbz = O=C(OCc1ccccc1)*
# Assay: NCI Yeast Anticancer Drug Screen. Data for the rad50 strain (AID 155);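 note: 0% = growth of vehicle-only cultures of the same strain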
# Settings: S. cerevisiae rad50 strain growth inhibition; at 50.0 µM; active compounds read high
# Method in brief: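 Compounds were tested on a yeast strain with an engineered DNA damage repair alteration; the reported value is growth inhibition normalised to vehicle treatment.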
row,Structure (SMILES),growth inhibition
1,COc1cc(O)c(C(C)=O)c(OC)c1,-8.25%
2,Cc1n[nH]c(=O)n1Nc1ccccc1,13.2%
3,O=S(=O)(Cc1c(Cl)c(Cl)c(Cl)c(Cl)c1Cl)c1ccc(Cl)cc1,1.2%
4,CCC(=O)C1(CCCN(C)C)c2ccccc2Sc2ccccc21,-14.3%
5,O=C1OCCC1(Cc1ccc(Cl)cc1)Cc1ccc(Cl)cc1,-16.1%
6,NC(=O)c1ncnc2nc[nH]c12,-14.2%
7,Oc1cc2nc3ccccc3nc2c2ccc(Br)cc12,-12.8%
8,Cn1ccc(=S)c2ccccc21,18.2%
9,Cc1c(-c2ccc3c(c2)OCO3)sc(N)c1C#N,5%
10,C/C=C(\C)C(=O)N1c2ccccc2CC1c1c(C)[nH]c2ccccc12 (stereo not given),29.1%
11,CCCc1ccc(N=Cc2cc(OC)c(OC)c(OC)c2)cc1,-1.85%
12,O=NN(CCCl)C(=O)Oc1ccc2ccccc2c1,29.4%
13,CC(=O)Nc1cccc(OCCOc2ccccc2[N+](=O)[O-])c1,-0.6%
14,COC1C(O)CC(OC2CC(OC3CC(O[C@@H]4C(=O)c5c(cc6cc(OC7CC(OC8CC(O)C(O)C(C)O8)C(O)C(C)O7)c(C)c(O)c6c5O)C[C@H]4[C@H](OC)C(=O)[C@@H](O)[C@@H](C)O)OC(C)C3O)OC(C)C2O)OC1C (stereo not given in full),38.7%
15,NC(CO)C(O)c1ccc([N+](=O)[O-])cc1 (stereo not given),-14.6%
16,Cc1no[n+]([O-])c1NC(=O)OCc1ccccc1,-1.8%
17,COC1/C=C/OC2(C)Oc3c(C)c(O)c4c(O)c(c5c(nc(-c6ccco6)n5-c5ccccc5)c4c3C2=O)NC(=O)/C(C)=C\C=C\C(C)C(O)C(C)C(O)C(C)C(OC(C)=O)C1C (stereo not given),-6.2%
18,Cc1ccc(C(C)C)nc1,17.1%
19,Cc1c2oc3c(C)ccc(C(=O)NCCN4CCN(c5ccccc5)CC4)c3nc-2c(C(=O)NCCN2CCN(c3ccccc3)CC2)c(N)c1=O,-4.7%
20,CNC(=O)Nc1ccc(Cl)cc1C(=O)O,-26.2%

row,Structure (SMILES),growth inhibition
1,O=C(CNC(=O)C(CCC(=O)OCc1ccccc1)NC(=O)OCc1ccccc1)NCC(=O)Oc1ccc([N+](=O)[O-])cc1 (stereo not given),25.1%
2,O=C(Nc1ccn(CCI)c(=O)n1)c1ccccc1,-20.8%
3,CC1(C(=O)O)CCC(C(=O)Nc2ccccc2)C1(C)C (stereo not given),-11.2%
4,NNc1cc(S(=O)(=O)O)cc(C(=O)O)c1O,14.5%
5,CC(=O)O[C@H]1C[C@H]2[C@@H](OC(C)=O)/C=C3\C[C@](C)(C(=O)[C@H](O)C(=C1C)C2(C)C)[C@@H](O)C[C@@H]3OC(=O)[C@H](O)[C@H](c1ccccc1)N(C)C,7.3%
6,COC(=O)COc1cc2c(cc1C(C)c1ccc(O)cc1)OCO2 (stereo not given),98.8% (active)
7,NC(=O)CO,22.2%
8,N=c1c2ccccc2nc2oc3ccc(Cl)cc3n12,-15.4%
9,COC(=O)C1CC=CCCC1=O (stereo not given),-3.8%
10,COc1ccc(-c2cc(=O)c3c(O)cc(O)c(-c4cc(-c5cc(=O)c6c(O)cc(OC)cc6o5)ccc4OC)c3o2)cc1,39.1%
11,O=C1ON(c2ccccc2)C(c2cccc(Cl)c2)N1c1ccccc1 (stereo not given),14.1%
12,O=C(O)c1ccc(B(O)O)cc1[N+](=O)[O-],11.8%
13,CC(C)C(NC(=O)C(Cc1ccc(O)cc1)NC(=O)OCc1ccccc1)C(=O)O (stereo not drawn) (Cbz-Tyr-Val-OH; configuration not given here),10.2%
14,COc1cccc(-c2nc(-c3cnccn3)n(C3OC(CO)C(O)C3O)n2)c1 (stereo not given),-16.4%
15,O=C1C(=Cc2cccnc2)C(=O)c2ccccc21,26%
16,O=C(Cc1c[nH]c2ccccc12)N/N=C/c1ccccc1[N+](=O)[O-],18.9%
17,N=C(N)SCc1cn2ccccc2n1,-37%
18,CSCCC(NC=O)C(=O)O (stereo not given),-0.65%
19,O=c1ccc2cc(Cl)ccc2o1,12.6%
20,COC(=O)C12OCC34C(CC(C(C)=O)C(C)(CC(=O)O)C3C(O)C1O)OC(=O)C(OC(=O)/C=C(\C)C(C)C)C24 (stereo not given),10%
